# Assay results: the supplement of paper PMC5499739
# The full ranking holds about 16,000 sequences; the median of “Z-score” is about -0.37, and the highest 2% start at about 3.1. This is one part of a sample in which the highest values are shown more often than they occur.
# System: RBM10 RRM1-ZnF-RRM2 (GST-tagged construct)
# Assay: RNAcompete 7-mer binding Z-score; higher = stronger binding preference
# Method: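 RNAcompete: 20 pmol GST-tagged RBM10 RNA-binding constructs were incubated with a designed RNA pool of about 241,000 sequences up to 41 nt (1.5 nmol) on glutathione beads for 30 min at 4 °C and washed. Bound RNAs were identified by microarray hybridisation. Each RNA 7-mer is scored by a one-sided Z-score of its enrichment, computed over probes that contain the 7-mer within longer pool sequences.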
row,Sequence,RNAcompete 7-mer binding Z-score
1,AUGGGAG,3.64
2,AACAAAG,0.355
3,AGGAAGG,4.46
4,UGGCACA,0.497
5,UGUAACU,-0.358
6,GGUAGAG,3.68
7,AAGGGCC,1.53
8,AGCGGGA,3.24
9,ACCUCUG,-0.814
10,CAGGGUG,2.84
11,ACGUAUA,-0.198
12,UCAUGGG,1.19
13,UGCUGCG,-0.34
14,ACGAAUA,-0.238
15,GGGUAAA,3.9
16,UAUCAAU,-0.46
17,GGUUAGU,1.6
18,CACAAUU,-0.577
19,GGGAGGU,3.39
20,AGAAGCU,-0.508
21,CUGGGAA,1.36
22,AUCUCUG,-0.846
23,AAUUGUG,-0.00512
24,CAUGGGG,2.51
25,UAAUGGA,1.64

row,Sequence,RNAcompete 7-mer binding Z-score
1,GUUAGGU,1.89
2,GGGGUUU,2.36
3,GGAAGGC,3.04
4,UGGGCGC,0.989
5,UAACGCU,-0.646
6,ACUUCUU,-0.952
7,CUGGUGG,1.22
8,CCCAGCU,-0.657
9,AAGUGGG,3.5
10,AAAGGAG,3.75
11,CCCUCUU,-0.89
12,AUGGGAU,3.25
13,UCCCCAA,-0.639
14,UGCAACC,-0.504
15,UUGCUGA,-0.486
16,ACAGGGC,2.36
17,AAAAAUU,-0.435
18,GGGUAGC,2.69
19,AUAGGGU,4.33
20,UAAGUCA,-0.0816
21,GUGUGGA,2.7
22,ACAGUUC,-0.672
23,CUAAGGG,1.35
24,UAGGGAA,3.46
25,UCGGUUG,0.286

row,Sequence,RNAcompete 7-mer binding Z-score
1,UGGUAGC,1.01
2,UGACGCA,-0.107
3,UUAAAGC,-0.439
4,UCGAGUU,-0.482
5,AAUGCGA,0.286
6,UGAAAUU,-0.686
7,UUAGGCC,-0.471
8,AAGCUCA,-0.635
9,GUGGGCC,1.58
10,CAUGCAA,-0.289
11,GGUGCGA,1.58
12,UCUCGGA,-0.329
13,AGUAAGG,3.47
14,UACUCGC,-0.548
15,GCGAGGA,2.06
16,CCUUGUC,-0.89
17,GGAGGAU,2.27
18,AGGGCGG,2.23
19,UUUGAUC,-0.719
20,UCCUGAC,-0.788
21,UGUGGUG,1.57
22,GUUGGGG,3.69
23,GUCAGAG,0.406
24,CUUUAGG,-0.369
25,CAGGGUC,1.42

row,Sequence,RNAcompete 7-mer binding Z-score
1,GAUUCCA,-0.519
2,UGUCAGA,-0.402
3,GGCAUGC,0.228
4,GCAGGGG,3.15
5,CGAAUAA,-0.224
6,CCAGCUA,-0.719
7,UUCCAGC,-0.715
8,CAGCGGG,2.5
9,AAAGCAA,0.563
10,GCGUGAG,1.01
11,AACAUGC,-0.435
12,UUCCAGA,-0.519
13,GCAGGAU,1.22
14,CCGUUAA,-0.77
15,GGAUGGC,2.46
16,AGGAAGA,1.64
17,GGUGUCG,1.21
18,GGAGAGA,1.26
19,AAGUGGU,1.6
20,AAGUCUU,-0.697
21,ACUAACG,-0.409
22,UUGGGGA,2.27
23,CUGGGAG,1.4
24,GGCGAGG,3.22
25,UGCCACU,-0.741

row,Sequence,RNAcompete 7-mer binding Z-score
1,UAUGGGC,1.64
2,GUCAGGG,1.81
3,UGGAUGG,3.42
4,GGGUGAA,3.66
5,AGCAGGA,2.45
6,UGGAGGC,2.16
7,GCUGGGU,1.78
8,UGUGACC,-0.176
9,UUCGUCG,-0.3
10,AUGAAGG,2.82
11,UGCGGGA,1.7
12,ACGGAGG,2.57
13,AUCGAGA,0.352
14,CAUGGGU,2.58
15,UUGGAAU,0.57
16,GAUGGUG,2.77
17,CGACGUG,0.25
18,UAUGAGG,1.54
19,UUAGAGG,1.24
20,AAUAUGG,1.27
21,CGAGCGG,3.33
22,CGAGGGA,3.11
23,AAAUGGU,2.73
24,AAGGGUU,3.94
25,UGGGGGG,3.39

row,Sequence,RNAcompete 7-mer binding Z-score
1,AUAUAAU,-0.366
2,GUAGGGG,4.66
3,CGUAAAG,-0.0743
4,AUUGUGA,0.108
5,UGUGGUA,0.833
6,CAAGGGG,3.03
7,ACGCUUU,-0.865
8,GAUGGGC,2.09
9,CGAUUUA,-0.704
10,UGAGCGG,2.06
11,GUAGGUA,2.25
12,AGUUUUG,-0.0707
13,CGCGGGG,2.32
14,GUAAGUC,-0.0743
15,UGGGAUG,3.22
16,CGUGGUG,1.44
17,CGAAGUU,-0.235
18,GUAUUGA,-0.107
19,UUUCACU,-0.704
20,AUGUAAC,-0.147
21,GAGACCG,-0.0452
22,GAUAAGU,0.0969
23,GUCCGUA,-0.471
24,GUCUCCU,-0.694
25,UUAGGGU,3.02

row,Sequence,RNAcompete 7-mer binding Z-score
1,UUUGACG,-0.551
2,AGCGGGG,3.96
3,CCUACAG,-0.752
4,GAGAAGG,4.54
5,AAGGAUG,3.89
6,AAGUUUU,-0.329
7,GAAUAGG,3.18
8,CGGGGUG,3.36
9,AGGAUGC,0.887
10,UAGUCCA,-0.683
11,AGGUAGG,3.72
12,UUCCUGA,-0.763
13,AACCGUG,-0.00148
14,UGGGGAA,3.58
15,ACCUACA,-0.814
16,GCAGCGG,2.14
17,CAGUCUU,-0.857
18,CAUAGGG,2.13
19,CCGUCGC,-0.752
20,CGAGGAU,1.1
21,UAGGAGA,1.78
22,GUGGUGG,3.78
23,GUGUUCA,-0.442
24,CGCGGGA,1.16
25,UGGGAGG,4.58

row,Sequence,RNAcompete 7-mer binding Z-score
1,UAUCACG,-0.435
2,UUGGGGG,3.03
3,UCCUGUA,-0.795
4,GGCAUGA,0.876
5,UGUGGAG,2.47
6,UUGGUGG,2.09
7,AUCGGUG,0.691
8,CGAGGGG,3.29
9,GCGGAGG,3.25
10,GAAAAGG,4.73
11,AGACCGG,-0.366
12,ACGGCGG,1.11
13,CGGAGCA,1.02
14,GAAGGAG,4.52
15,CAAUGCA,-0.362
16,CAUGAGG,1.35
17,AGAAGGG,4.09
18,AUAGGUG,2.41
19,ACAGGGU,3.11
20,GAAGGCG,2.66
21,UUGUGUG,0.0604
22,AGUCGCA,-0.122
23,AUCUUGG,-0.311
24,ACAGAUC,-0.508
25,UCGGGGA,1.7

row,Sequence,RNAcompete 7-mer binding Z-score
1,UGCUCCC,-0.821
2,AAGUGUC,-0.322
3,GAGGAAA,2.2
4,GCCAAAC,-0.573
5,AAGGAAU,2.34
6,UACUUUA,-0.948
7,UACGGGU,2.02
8,AAGGGUC,2.01
9,CGGGUAU,1.39
10,AGUCCUC,-0.708
11,UGGUAGG,3.16
12,CACGAAA,-0.366
13,GGAUAGA,2.48
14,AGGCAGG,1.77
15,UGAAAGG,2.76
16,AACCAGU,-0.235
17,UAUGGAG,1.68
18,GCGUGUG,0.618
19,UGCGCAG,0.0677
20,GAAAUCG,0.195
21,ACGGAAC,0.785
22,GGGCGGA,3.09
23,UGGGGAG,3.37
24,AGGGAUG,4.22
25,UGUGGCC,0.0459

row,Sequence,RNAcompete 7-mer binding Z-score
1,CCGCUAC,-0.868
2,UUGGGGC,2.04
3,AGGGGGA,2.14
4,UGGCGGG,3.19
5,UCGAGGG,1.93
6,CAGAAGG,2.37
7,AUGGGUG,3.74
8,AUGGAAA,2.62
9,ACGGGUC,1.42
10,CUCUUCC,-0.879
11,AGAGCGG,1.46
12,GAGUAGA,1.4
13,GGACGGC,1.05
14,AUUCGAG,-0.114
15,UGUAGGG,3.34
16,GGCCGCC,-0.683
17,GGAGCGG,4.19
18,ACCAGUC,-0.602
19,UGGGGUG,4.14
20,CGGAGCG,1.45
21,CCGAACU,-0.839
22,GGAAGGA,4.61
23,AAGAUUU,-0.588
24,CCAGGGA,1.51
25,CAGGGAU,2.41

row,Sequence,RNAcompete 7-mer binding Z-score
1,GGGUGUG,3.51
2,UAGGCUA,0.392
3,CUUGGUC,-0.821
4,UGGGAUA,2.85
5,UGCGGUC,-0.00512
6,UGAGGCA,1.31
7,GGAAUGG,4.19
8,AAGGGGG,3.91
9,GCAAGGU,2.17
10,GGUGGUU,2.03
11,ACAAUCG,-0.173
12,AGAGGUG,2.05
13,CGAGAGG,1.46
14,AAGGAUA,2.92
15,GGGUAAC,2.47
16,GUUGCCG,-0.216
17,AGUGGGU,3.35
18,AAUUGGG,2.6
19,AGGGAAU,3.2
20,AGGUAGA,2.42
21,UAGGUAA,1.96
22,UAGUGAC,0.21
23,ACGGGUU,2.32
24,UUGGGUU,2.05
25,GAAAGGU,4.42

row,Sequence,RNAcompete 7-mer binding Z-score
1,CCCACCC,-0.337
2,GUAUGGG,4.06
3,AAAAAAA,-0.49
4,GGGUGAU,3.16
5,UGAAGGA,2.95
6,CGCAUUC,-0.723
7,AUUCGGA,0.243
8,CGGAAAG,1.91
9,GGACCGU,0.0532
10,AUAGGCG,1.16
11,UAGGGUG,4.51
12,GUGGGAU,3.57
13,UGGAAGU,1.6
14,UAACAGG,1.14
15,UUGAGGG,3.15
16,GGUGGGC,3.19
17,ACAGAUU,-0.242
18,AGGAUGG,3.4
19,GGAUUGC,0.88
20,UAAGGAG,1.9
21,CAUAGGA,0.756
22,GGGGAGA,2.53
23,UCAGUCA,-0.493
24,GAUCGGA,0.785
25,UUGCGGU,-0.0161

row,Sequence,RNAcompete 7-mer binding Z-score
1,AGCAGAA,0.701
2,UAGGAAG,1.94
3,AUAAGCU,-0.391
4,AGGUUAC,0.538
5,AUAGACA,0.0532
6,GGGGGGU,3.13
7,AGAACGG,1.84
8,GGCGGGA,3.23
9,UAGGGAG,3.15
10,CUCAACA,-0.704
11,GCUCGUU,-0.577
12,ACCGUAG,-0.147
13,AGAUAGG,2.87
14,GAAGGUA,4.04
15,CUAGGGA,1.6
16,CUAAGGA,0.286
17,UCGGGUU,0.916
18,GCGGGAG,2.64
19,UGGUGGA,2.74
20,ACGGGGA,2.84
21,UUGGGUG,3.43
22,UAGGGAU,2.48
23,CAAGUGA,0.228
24,GGCGGGC,1.97
25,AGGGAUU,2.37

row,Sequence,RNAcompete 7-mer binding Z-score
1,GUGAGGG,4
2,CGGGAUA,1.44
3,GAAUGGA,3.56
4,AGUGUGG,2.64
5,AAGGCAA,1.95
6,CUCGUUC,-0.61
7,AUUAAUA,-0.544
8,GGCAACU,0.0532
9,GUGUGGU,1.87
10,UGGGUAG,3.34
11,CUCGCGU,-0.635
12,AGAUGGU,1.63
13,UCAGCGU,-0.26
14,GCGUGGA,2.22
15,CAAUGGA,1.4
16,GAGCGAG,3.3
17,UCGGGAG,1.18
18,AUGGGAC,2.47
19,CGUCACU,-0.515
20,GGAGUCA,1.05
21,CGCCUCA,-0.748
22,CUGGGCG,1.05
23,GAGGGCG,2.81
24,GCGGGAU,2.38
25,GGUAGGA,3.37

row,Sequence,RNAcompete 7-mer binding Z-score
1,GGUGGUC,2.11
2,GGGUAAG,3.97
3,GUAAAGG,3.36
4,UUUGAUG,-0.358
5,UAAUACA,-0.391
6,GGGUAGA,3.84
7,UAGAAGA,0.348
8,GGGAAUA,3.15
9,GAUGGAG,3.16
10,ACCUCCG,-0.737
11,GUGGCGG,3.22
12,CGGUGGG,3.18
13,AUGGAAC,2.02
14,GGAGUGG,4.61
15,AUUGGGU,2.74
16,GGAGGAG,2.84
17,GGGGAGG,3.33
